Test results from PubChem BioAssay (NCATS).
A number with no mark means an inactive call. Records with an inconclusive call do not appear. Activity calls are given as the source filed them. Calls come from the whole dose curve; as a rule, active = well fitted curve in the direction sought with a large enough effect; inconclusive = small, poorly fitted or top-dose-only effect, or another doubt; inactive = no such curve, though single readings can be large; an effect the other way counts as inactive or inconclusive.

What was measured:
[1] = target: Cytochrome P450 3A4 (Homo sapiens) (UniProt P08684); assay: qHTS Assay for Inhibitors and Substrates of Cytochrome P450 3A4 (AID 884); note: potency is the fitted concentration of half-maximal effect; nearly all actives have a fitted effect of over 50% in size
Cytochrome P450 3A4 (Homo sapiens), sequence (P08684 whole entry, looked up): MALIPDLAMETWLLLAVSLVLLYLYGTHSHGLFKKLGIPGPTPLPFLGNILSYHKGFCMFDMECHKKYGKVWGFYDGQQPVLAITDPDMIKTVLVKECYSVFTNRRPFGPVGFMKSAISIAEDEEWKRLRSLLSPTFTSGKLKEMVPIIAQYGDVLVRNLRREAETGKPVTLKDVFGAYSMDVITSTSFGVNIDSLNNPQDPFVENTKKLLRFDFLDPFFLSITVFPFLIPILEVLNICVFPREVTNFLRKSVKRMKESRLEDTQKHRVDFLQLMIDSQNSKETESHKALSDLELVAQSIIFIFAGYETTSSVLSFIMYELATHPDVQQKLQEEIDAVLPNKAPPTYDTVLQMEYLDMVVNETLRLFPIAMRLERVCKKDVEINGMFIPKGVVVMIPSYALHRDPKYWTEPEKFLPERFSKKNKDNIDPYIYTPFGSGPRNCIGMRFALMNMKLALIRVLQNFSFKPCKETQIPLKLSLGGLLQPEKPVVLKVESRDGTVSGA
Summary of the method: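 Luminescent readout of luciferin produced by CYP3A4 (20 nM) dealkylation of Luciferin-PPXE, 25 uM (its KM). NADPH-driven reaction ran 60 min at RT after 10 min compound preincubation; data scaled to 57 uM ketoconazole as 100% inhibition.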

[2] = target: Cytochrome P450 3A4 (Homo sapiens) (UniProt P08684); assay: qHTS Assay for Activators of Cytochrome P450 3A4 (AID 885); note: nearly all actives have a fitted effect of over 65% in size
Summary of the method: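 CYP3A4 activity: Luciferin-PPXE O-dealkylation, 25uM substrate, 200mM KPO4, RT throughout. Read-out is luciferase luminescence; higher values reflect activation.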

[3] = Confirmation and Secondary Assay for Modulators of Hemoglobin Beta Chain Splicing at IVS2 654 locus (AID 910);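 note: per-well total GFP intensity by laser scanning cytometry after 2-day treatment; % of control where 0% means no effect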
Summary of the method: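 HeLa cells stably carrying EGFP interrupted by mutant beta-globin IVS2-654 intron (CMV-driven) were treated with compound for 2 days at 37C; corrected splicing was scored as total peak GFP intensity per well (488 nm excitation, 500-520 nm emission).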

[4] = Confirmation and Secondary Assay for Modulators of Hemoglobin Beta Chain Splicing at IVS2 705 locus (AID 930);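 note: HeLa cells stably expressing the EGFP-705 splicing reporter; series mostly up to about 46 µM; % of control where 0% means no effect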
Summary of the method: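 HeLa cells stably carrying EGFP interrupted by mutant beta-globin IVS2-705 intron (CMV-driven) were seeded at 500 cells/well, treated next day with compound for 2 days at 37C; corrected splicing restores EGFP, read as total peak GFP intensity per well.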

[5] = target: Cytochrome P450 2C19 (Homo sapiens) (UniProt P33261); assay: qHTS Assay for Inhibitors and Substrates of Cytochrome P450 2C19 (AID 899); note: nearly all actives have a fitted effect of over 60% in size; note: potency is the fitted concentration of half-maximal effect
Cytochrome P450 2C19 (Homo sapiens), sequence (P33261 whole entry, looked up): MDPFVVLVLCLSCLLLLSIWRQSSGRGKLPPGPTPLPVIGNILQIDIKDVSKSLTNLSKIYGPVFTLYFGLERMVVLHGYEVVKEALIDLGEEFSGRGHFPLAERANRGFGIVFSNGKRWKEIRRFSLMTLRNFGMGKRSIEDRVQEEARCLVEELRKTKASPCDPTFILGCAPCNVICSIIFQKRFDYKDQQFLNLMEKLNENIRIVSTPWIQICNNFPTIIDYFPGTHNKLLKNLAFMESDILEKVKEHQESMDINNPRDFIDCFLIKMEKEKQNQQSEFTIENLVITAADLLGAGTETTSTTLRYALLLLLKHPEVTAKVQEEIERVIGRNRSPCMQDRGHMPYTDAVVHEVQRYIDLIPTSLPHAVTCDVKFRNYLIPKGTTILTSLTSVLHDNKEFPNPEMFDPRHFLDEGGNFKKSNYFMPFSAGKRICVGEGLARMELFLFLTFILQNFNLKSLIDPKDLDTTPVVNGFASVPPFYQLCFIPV
Summary of the method: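 In 50mM KPO4, the reaction held 5nM enzyme and KM-level (10uM) Luciferin-H EGE; it ran 60 min at 37C after NADPH regeneration and a 10 min compound preincubation. Luminescence values were scaled to 57uM ketoconazole as complete inhibition.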

SMILES	Potency [1]	Potency [2]	outcome [3]	outcome [4]	activity change, positive = activation [2]	Potency [5]
Nc1nc2c(ncn2C2OC(COC(=O)c3ccccc3)C(OC(=O)c3ccccc3)C2OC(=O)c2ccccc2)c(=O)[nH]1 (stereo unspecified)	3.98 µM (active)	inactive	inactive	inactive		
C=C(C)C(O)/C=C/c1cccc(OC)c1 (stereo unspecified)	3.98 µM (active)				-69.2% [at 11.4 µM]	0.0126 µM (active)
C[C@@H](c1ccccc1)N1C(=O)[C@H]2[C@H]3[C@H](O)[C@H](O)C/C(=N/OC[C@@H](O)COCc4ccco4)[C@@H]3CC[C@@H]2C1=O	3.16 µM (active)				-82.9% [at 11.4 µM]	inactive
CCCNC(=O)OC[C@@H]1O[C@H](CCO/N=C2\c3cc(OC)ccc3O[C@H](c3cccc(OC)c3)[C@H]2O)C=C[C@@H]1Oc1ccc(OC)cc1	5.01 µM (active)				-120% [at 11.4 µM]	1.58 µM (active)
CCO[C@H](c1cc(OC)cc([N+](=O)[O-])c1OC)[C@H](C)/C=C\CC(=O)OC	3.98 µM (active)				-72.1% [at 11.4 µM]	0.398 µM (active)
COc1cc(OC)c2c(=O)c(-c3ccc4c(c3)OCO4)coc2c1	6.31 µM (active)	inactive	inactive	inactive		
C=CC[C@@H]1C=C[C@H](Oc2ccc(C)cc2)[C@H](COC(=O)NCc2cccc3ccccc23)O1	3.16 µM (active)				-96.8% [at 11.4 µM]	1.26 µM (active)
COc1cc2c(cc1OC)-c1c(oc3cc(O)cc(O)c3c1=O)CO2	10 µM (active)	inactive	inactive			
